Assay results: PubChem BioAssay (NCATS)
Inconclusive results are not listed. Activity calls are given as the source filed them. Unless noted, the call rests on the fitted dose curve; in most records, active means well fitted curve in the direction sought with a large enough effect; inconclusive means small, poorly fitted or top-dose-only effect, or another doubt; inactive means no such curve, though single readings can be large; an effect the other way counts as inactive or inconclusive.

Legend:
[1] = biological target: ATPase family AAA domain-containing protein 5 (Homo sapiens) (UniProt Q96QE3); assay: Validation screen for small molecules that inhibit ELG1-dependent DNA repair in human embryonic kidney (HEK293T) cells expressing luciferase-tagged ELG1 (AID 493107);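 further: cells co-treated with the DNA-damaging agent 5-fluorouridine alongside compound; series mostly up to about 46 µM; on the % scale 0 is the no-effect control and ±100 the full control effect; inhibitors lower the ELG1-luciferase luminescence signal; nearly all actives have a fitted effect of over 70% in size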
Chain of ATPase family AAA domain-containing protein 5 (Homo sapiens) (Q96QE3 whole entry, looked up, the tested form may be a part): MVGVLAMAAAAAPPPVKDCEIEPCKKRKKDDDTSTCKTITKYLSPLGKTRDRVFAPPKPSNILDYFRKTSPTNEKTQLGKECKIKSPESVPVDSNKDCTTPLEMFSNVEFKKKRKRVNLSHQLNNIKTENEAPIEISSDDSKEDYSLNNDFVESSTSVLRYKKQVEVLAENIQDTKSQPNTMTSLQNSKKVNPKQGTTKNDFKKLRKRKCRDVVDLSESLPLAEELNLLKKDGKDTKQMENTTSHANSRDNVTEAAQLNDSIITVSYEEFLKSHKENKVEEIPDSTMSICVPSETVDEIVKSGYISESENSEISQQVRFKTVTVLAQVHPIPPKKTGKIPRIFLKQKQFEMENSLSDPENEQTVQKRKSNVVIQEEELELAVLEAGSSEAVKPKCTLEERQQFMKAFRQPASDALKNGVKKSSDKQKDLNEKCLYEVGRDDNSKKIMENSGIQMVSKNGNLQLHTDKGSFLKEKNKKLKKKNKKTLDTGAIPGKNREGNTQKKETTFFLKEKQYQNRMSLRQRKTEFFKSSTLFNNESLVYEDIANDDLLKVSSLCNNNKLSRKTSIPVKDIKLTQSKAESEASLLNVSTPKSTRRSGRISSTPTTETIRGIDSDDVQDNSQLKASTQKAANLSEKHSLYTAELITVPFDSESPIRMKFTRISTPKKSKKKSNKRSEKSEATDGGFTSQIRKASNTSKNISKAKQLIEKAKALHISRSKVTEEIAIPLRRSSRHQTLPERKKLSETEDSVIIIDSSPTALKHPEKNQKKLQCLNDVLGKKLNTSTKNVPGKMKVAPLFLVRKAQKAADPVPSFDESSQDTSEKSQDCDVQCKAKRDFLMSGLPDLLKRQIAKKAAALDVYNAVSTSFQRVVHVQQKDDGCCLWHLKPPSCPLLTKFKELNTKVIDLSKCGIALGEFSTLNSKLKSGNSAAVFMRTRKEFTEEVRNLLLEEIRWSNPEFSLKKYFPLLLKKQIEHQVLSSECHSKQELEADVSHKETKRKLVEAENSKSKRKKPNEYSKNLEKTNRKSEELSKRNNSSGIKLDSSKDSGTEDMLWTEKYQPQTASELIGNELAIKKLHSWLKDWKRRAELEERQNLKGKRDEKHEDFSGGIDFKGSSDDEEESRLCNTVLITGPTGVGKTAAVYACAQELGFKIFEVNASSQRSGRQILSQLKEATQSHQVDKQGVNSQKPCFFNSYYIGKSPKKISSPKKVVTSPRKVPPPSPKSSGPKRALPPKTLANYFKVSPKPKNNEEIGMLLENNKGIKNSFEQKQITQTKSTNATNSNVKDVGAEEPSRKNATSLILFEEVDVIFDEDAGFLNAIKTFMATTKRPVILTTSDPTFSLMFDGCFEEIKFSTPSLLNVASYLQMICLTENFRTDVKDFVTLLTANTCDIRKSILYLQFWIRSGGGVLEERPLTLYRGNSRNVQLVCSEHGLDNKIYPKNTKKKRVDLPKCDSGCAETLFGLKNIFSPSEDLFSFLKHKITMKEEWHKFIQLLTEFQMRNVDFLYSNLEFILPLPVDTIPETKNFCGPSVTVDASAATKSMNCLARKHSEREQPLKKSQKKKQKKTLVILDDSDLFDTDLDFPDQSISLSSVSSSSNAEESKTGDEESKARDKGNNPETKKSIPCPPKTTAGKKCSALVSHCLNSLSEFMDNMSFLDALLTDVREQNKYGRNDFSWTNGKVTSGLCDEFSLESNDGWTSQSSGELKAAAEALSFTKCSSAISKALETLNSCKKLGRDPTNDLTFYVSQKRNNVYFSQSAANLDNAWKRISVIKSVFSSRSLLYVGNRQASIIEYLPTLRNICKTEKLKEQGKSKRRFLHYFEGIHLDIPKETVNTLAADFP
Procedure, shortened: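 Quantitative HTS in HEK293T cells carrying luciferase-tagged ELG1, stimulated with 5-fluorouridine alongside compound for 16 hr. Loss of luciferase signal marks inhibition of ELG1 response.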

[2] = biological target: Thyrotropin-releasing hormone receptor (Homo sapiens) (UniProt P34981); assay: qHTS for Small Molecule Agonists and Allosteric Enhancers of Human TRH Receptor: Validation Screen for Agonists (AID 493127;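 active means calcium activation more than 3 SD above the typical response in the agonist read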;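 further: intracellular calcium rise by fluo-8 fluorescence before TRH EC20 addition; 0% is about no effect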); conditions: TRH receptor agonist cell assay; at 2 µM; stronger effect = higher value
Chain of Thyrotropin-releasing hormone receptor (Homo sapiens) (P34981 whole entry, looked up): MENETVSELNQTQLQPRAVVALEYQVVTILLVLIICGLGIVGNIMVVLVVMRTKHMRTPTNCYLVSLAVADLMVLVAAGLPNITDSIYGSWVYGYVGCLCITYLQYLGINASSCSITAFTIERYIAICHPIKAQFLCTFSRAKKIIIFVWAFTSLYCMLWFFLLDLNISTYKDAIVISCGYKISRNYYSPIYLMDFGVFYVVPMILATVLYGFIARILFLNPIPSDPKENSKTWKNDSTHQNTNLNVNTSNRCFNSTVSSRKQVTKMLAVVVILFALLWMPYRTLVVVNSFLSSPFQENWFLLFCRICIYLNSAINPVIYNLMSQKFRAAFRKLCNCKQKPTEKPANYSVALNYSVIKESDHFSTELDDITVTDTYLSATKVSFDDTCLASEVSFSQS
Procedure, shortened: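 Gq-coupled calcium mobilization in TRHR cells after compound addition, monitored kinetically with fluo-8 dye on an FDSS reader.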

[3] = Nrf2 qHTS screen for inhibitors: Validation (AID 493153; active means well fitted inhibition curve with a large enough effect in the main read-out, with a control signal flat, not every such curve was filed as active); conditions: viability change: measured here: cytotoxicity max response
Procedure, shortened: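 Dose-response validation uses reporter A549 cells with firefly luciferase under an antioxidant response element. Compounds stay on cells 18-24 h at 37°C, and luminescence indicates Nrf2-driven transcription.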

[4] = qHTS for Inhibitors of Cell Surface uPA Generation: Validation Assay (AID 493164);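 further: RAW 264.7 macrophage cells exposed to compound for 18 h; 0% is about no effect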
Procedure, shortened: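 RAW 264.7, 4000 cells/well, o/n plating; cpd 7-pt 1:5 dilution 2.45 nM–38.3 uM final; 18 h, 37 C/5% CO2; ATP-Lite, 5 s luminescence exposure.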

[5] = biological target: Galactokinase (Homo sapiens) (UniProt P51570); assay: qHTS Validation Assay for Inhibitors of Human Galactokinase (GALK) (AID 493189); further: 0% is about no effect
Chain of Galactokinase (Homo sapiens) (P51570 whole entry, looked up): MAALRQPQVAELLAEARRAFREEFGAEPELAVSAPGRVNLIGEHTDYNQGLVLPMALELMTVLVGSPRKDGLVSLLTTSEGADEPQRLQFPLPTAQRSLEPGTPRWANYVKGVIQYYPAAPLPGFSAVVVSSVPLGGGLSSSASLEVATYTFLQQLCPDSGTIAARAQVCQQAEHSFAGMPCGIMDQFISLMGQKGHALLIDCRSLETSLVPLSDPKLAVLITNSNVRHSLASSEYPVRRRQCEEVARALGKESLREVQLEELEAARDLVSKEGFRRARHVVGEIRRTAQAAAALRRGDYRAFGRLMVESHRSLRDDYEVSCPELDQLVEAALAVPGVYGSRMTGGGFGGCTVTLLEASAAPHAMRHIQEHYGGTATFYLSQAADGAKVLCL
Procedure, shortened: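 GALK (5 nM) with 35 uM ATP and 100 uM galactose in HEPES pH 8.0 with MgCl2, NaCl, DTT and BSA. Reaction ran 1 h at room temperature. Residual ATP read by Kinase-Glo Plus luminescence.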

[6] = Validation screen for small molecules that induce DNA re-replication in SW480 colon adenocarcinoma cells (AID 504364); further: 0% is about no effect
Procedure, shortened: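 Cells are treated 48 hr with test compound, stained 40 min with Hoechst at 37 C, and scanned for nuclear fluorescence; compounds inducing re-replication increase nuclei with elevated intensity.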

[7] = biological target: Peptidyl-prolyl cis-trans isomerase NIMA-interacting 1 (Homo sapiens) (UniProt Q13526); assay: qHTS Validation Assay to Find Inhibitors of Pin1 (AID 504536; active means well fitted inhibition curve with a large enough effect in the polarisation, with a control signal flat, not every such curve was filed as active; the % refers to the polarisation;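 further: 0% = full Pin1 enzyme wells and -100% = no-enzyme wells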)
Chain of Peptidyl-prolyl cis-trans isomerase NIMA-interacting 1 (Homo sapiens) (Q13526 whole entry, looked up): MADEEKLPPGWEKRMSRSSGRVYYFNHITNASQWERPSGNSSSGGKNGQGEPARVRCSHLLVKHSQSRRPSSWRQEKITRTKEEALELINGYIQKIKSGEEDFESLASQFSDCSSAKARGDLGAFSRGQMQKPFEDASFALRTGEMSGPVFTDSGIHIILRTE
Procedure, shortened: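 Fluorescence polarization competition: compounds (titration) displace HiFluor-488-labeled Pin1-1b peptide from Pin1 (0.3 uM final) in pH 7.5 HEPES buffer with DTT, 10 min at room temperature; %Activity normalized to no-enzyme wells, curves fitted.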

[8] = biological target: Phosphoglycerate kinase, glycosomal (Trypanosoma brucei brucei) (UniProt P07378); assay: qHTS Validation Assay to Find Inhibitors of Phosphoglycerate Kinase (AID 504547);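 further: control wells lack PGK and mark full inhibition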
Chain of Phosphoglycerate kinase, glycosomal (Trypanosoma brucei brucei) (P07378 whole entry, looked up): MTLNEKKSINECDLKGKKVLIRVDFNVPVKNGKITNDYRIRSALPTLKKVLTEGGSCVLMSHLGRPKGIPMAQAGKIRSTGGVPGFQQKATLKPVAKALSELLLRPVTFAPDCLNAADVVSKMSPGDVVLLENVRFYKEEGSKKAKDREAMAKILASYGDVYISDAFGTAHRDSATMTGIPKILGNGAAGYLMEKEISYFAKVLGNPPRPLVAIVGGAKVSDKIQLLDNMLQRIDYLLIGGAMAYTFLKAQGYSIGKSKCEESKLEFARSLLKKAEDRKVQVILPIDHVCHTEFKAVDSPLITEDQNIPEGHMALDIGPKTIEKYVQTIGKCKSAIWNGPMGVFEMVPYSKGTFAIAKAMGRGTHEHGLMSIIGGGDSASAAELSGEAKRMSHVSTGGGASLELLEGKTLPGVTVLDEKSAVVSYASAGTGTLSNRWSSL
Procedure, shortened: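 Inhibition of the enzyme is judged by a Kinase-Glo Plus luminescent signal following a one-hour incubation at room temperature. Because 1,3-BPG is unstable, it is made in situ by GAPDH at 100nM final; no-PGK wells define the baseline.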

[9] = biological target: phosphoglycerate mutase (Leishmania major) (UniProt Q4Q090); assay: qHTS Validation Assay to Find Inhibitors of Phosphoglycerate Mutase (AID 504548);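 further: end-point luminescence from Kinase-GloPlus after the PGAM reaction; series mostly up to about 58 µM; on the % scale 0 is the no-effect control and ±100 the full control effect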
Chain of phosphoglycerate mutase (Leishmania major) (Q4Q090 1-553): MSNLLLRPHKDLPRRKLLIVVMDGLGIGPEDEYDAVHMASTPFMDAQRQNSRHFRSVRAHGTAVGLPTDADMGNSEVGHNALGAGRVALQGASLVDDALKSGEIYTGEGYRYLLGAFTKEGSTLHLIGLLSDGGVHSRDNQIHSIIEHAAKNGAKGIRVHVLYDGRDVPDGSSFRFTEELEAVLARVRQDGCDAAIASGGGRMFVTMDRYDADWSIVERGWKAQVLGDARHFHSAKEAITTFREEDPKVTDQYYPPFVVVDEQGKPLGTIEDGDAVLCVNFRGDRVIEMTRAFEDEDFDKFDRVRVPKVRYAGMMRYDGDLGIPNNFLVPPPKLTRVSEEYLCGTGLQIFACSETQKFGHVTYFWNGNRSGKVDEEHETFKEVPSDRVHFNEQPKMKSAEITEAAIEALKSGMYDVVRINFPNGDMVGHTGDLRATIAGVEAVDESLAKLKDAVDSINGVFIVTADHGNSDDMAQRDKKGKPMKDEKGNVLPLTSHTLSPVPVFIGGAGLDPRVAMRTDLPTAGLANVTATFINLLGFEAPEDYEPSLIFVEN
Procedure, shortened: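 L. major PGAM (1.25nM final) was added to substrate buffer and pinned compound, incubated 45 minutes at room temperature, then Kinase-GloPlus added; luminescence read after 10 minutes. Buffer: 100 mM TEA pH 7.6, 5 mM MgCl2, 0.01% Tween-20.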

SMILES | outcome [1] | activation [2] | outcome [3] | viability change [3] | outcome [4] | outcome [5] | outcome [6] | outcome [7] | outcome [8] | outcome [9]
NCCCC(=O)O | inactive | -0.125% (inactive) | inactive | 14.4% | inactive | inactive | inactive | inactive | inactive | inactive
CN[C@H]1CC[C@@H](c2ccc(Cl)c(Cl)c2)c2ccccc21 | – | – | inactive | 1.73% | inactive | inactive | inactive | inactive | inactive | inactive
